The target in test [1] is Cytochrome P450 3A4 (Homo sapiens) (UniProt P08684). The test is described as follows: qHTS Assay for Activators of Cytochrome P450 3A4 (AID 885). Also: nearly all actives have a fitted effect of over 65% in size. The essentials:
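Steps: enzyme/substrate mix dispensed; compound added, 10 min RT; NADPH regeneration solution added, 60 min RT; luciferin detection buffer stops reaction; 20 min later luminescence measured.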

The nature of test [2]: qHTS Assay for Lipid Storage Modulators (AID 1519; calls by dose curve; as to activity change, negative = inhibition: % is scaled to controls: 0 for no effect and ±100 for the full control effect). The settings on record: Drosophila S3 cells, BODIPY lipid droplet/cell ratio, laser cytometry, cells loaded with oleic acid; for activity change, negative = inhibition: at 57.5 µM (top of the series). An outline of the steps:
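Cells seeded at 5,000 per well were treated with compounds over a concentration series and loaded with oleic acid (400 uM, as added). Lipid droplet fluorescence (488 nm excitation, 500-530 nm channel) was read by laser-scanning cytometry and normalized to 20 uM Triacsin C.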
In general terms: Quantitative high-throughput screening tests each substance at several concentrations.

Test [3] has as its target Ubiquitin carboxyl-terminal hydrolase 1 (Homo sapiens) (UniProt O94782). The test is described as follows: Inhibitors of USP1/UAF1: Pilot qHTS (AID 504865). Also: nearly all actives have a fitted effect of over 35% in size. Also: potency is read from the fitted curve at half-maximal effect. The essentials: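 In 50mM HEPES pH 7.8 containing 0.5mM EDTA, 1mM TCEP, 0.1 mg/ml BSA and 0.01% Tween-20, 1nM USP1/UAF1 is exposed to compound for 15 min, then Ub-Rho (150nM final) is added and fluorescence is read over time.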

In test [4] the target is DNA dC->dU-editing enzyme APOBEC-3G (Homo sapiens) (UniProt Q9HC16). The test is described as follows: qHTS for inhibitors of Vif-A3G interactions: Validation (AID 588379). Also: 0% is about no effect. The essentials:
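HeLa cells stably expressing Vif and A3G-eYFP, 700 cells/well, incubated overnight at 37 deg C, then exposed to compound overnight at 37 deg C. Inhibition of Vif-mediated degradation read as increased yellow fluorescence (Ex 488/Em 500-530) by laser-scanning cytometry.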

Test [5] has as its target Cytochrome P450 3A4 (Homo sapiens) (UniProt P08684). Description: qHTS Assay for Inhibitors and Substrates of Cytochrome P450 3A4 (AID 884). Also: % is scaled to controls: 0 for no effect and ±100 for the full control effect; nearly all actives have a fitted effect of over 50% in size. An outline of the steps:
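20 nM human CYP3A4 with 25 uM Luciferin-PPXE (at KM) in 200 mM KPO4, preincubated 10 min with compound; NADPH regeneration started a 60 min RT reaction. Luciferin detected by luminescence, normalized to 57 uM ketoconazole as full inhibition.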

The nature of test [6]: Confirmation and Secondary Assay for Modulators of Hemoglobin Beta Chain Splicing at IVS2 654 locus (AID 910).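 Also: HeLa cells stably carrying EGFP split by mutant beta-globin IVS2-654 intron; per-well total GFP intensity by laser scanning cytometry after 2-day treatment; % of control where 0% means no effect.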 An outline of the steps: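 Readout: per-well total peak green fluorescence (488 nm ex, 500–520 nm em) from objects 5–250 µm, reflecting correct splicing of an EGFP-654 reporter. Compounds were applied for 2 days at 37 °C to overnight-plated HeLa EGFP-654 cells; controls were DMSO and 500 nM IVS2-654 PNA.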

A short description of test [7]: Confirmation and Secondary Assay for Modulators of Hemoglobin Beta Chain Splicing at IVS2 705 locus (AID 930).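 Also: HeLa cells stably expressing the EGFP-705 splicing reporter; GFP fluorescence per well restored by corrected splicing of the IVS2-705 intron in EGFP; % of control where 0% means no effect.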 The essentials:
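HeLa EGFP-705 reporter; 500 cells/well, o/n 37C 5% CO2; cpd 2 d; 488 ex/500-520 em laser scan; total peak GFP intensity/well. Ref: 500 nM […] antisense PNA.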

Test [8] in a line: qHTS assay for small molecule antagonists of peroxisome proliferator-activated receptor delta signaling (AID 588535; active = well fitted inhibition curve with a large enough effect in the signal ratio, with a control signal flat, not every such curve was filed as active; the % refers to the signal ratio;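 as to max response: cells co-treated with a PPAR-delta agonist as stimulator during compound exposure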). The settings on record: HEK293T PPARd-UAS-bla, beta-lactamase FRET ratio, 18 h; 460 nm channel. An outline of the steps: (§1)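 HEK293T PPAR-delta-UAS-bla cells, 4000/well, 2% charcoal/dextran FBS; 5 h 37 C; cpd titration; 18 h 37 C; CCF4 2 h RT; FI 460/530 nm; Hill fit → IC50, efficacy.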

Test [9] addresses Peroxisome proliferator-activated receptor delta (Homo sapiens) (UniProt Q03181). The description is as above. An outline of the steps: as §1
The target in test [10] is Vitamin D3 receptor (Homo sapiens) (UniProt P11473). The test is described as follows: qHTS assay for small molecule antagonists of vitamin D receptor signaling (AID 588541; calls by dose curve;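 also: receptor activated by calcitriol during compound treatment; % is scaled to controls: 0 for no effect and ±100 for the full control effect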). An outline of the steps: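 Antagonist-mode beta-lactamase reporter assay: HEK293T VDR-UAS-bla cells were exposed to titrated compound alongside 1-alpha,25-dihydroxyvitamin D3 at 3 nM final for 16 h. Values were normalized to the 50 nM agonist control and DMSO basal, with IC50 and efficacy from Hill equation fits.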

Test [11] is described as follows: qHTS assay for small molecule agonists of retinoid X receptor alpha signaling (AID 588544; calls by dose curve). The settings on record: HEK293T RXRa-UAS-bla, beta-lactamase reporter, 18 h; 530 nm emission.
Test [12] deals with Retinoic acid receptor RXR-alpha (Homo sapiens) (UniProt P19793). Described as above.
A short description of test [13]: qHTS assay for small molecule antagonists of retinoid X receptor alpha signaling (AID 588546; active = well fitted inhibition curve with a large enough effect in the signal ratio, with a control signal flat, not every such curve was filed as active; the % refers to the signal ratio;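 also: cells stimulated with 9-cis-retinoic acid as agonist; % is scaled to controls: 0 for no effect and ±100 for the full control effect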). The settings on record: HEK293T RXRa-UAS-bla, beta-lactamase ratio, antagonist mode; measured here: W530 green channel, cytotoxicity proxy. An outline of the steps:
(§2)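 Beta-lactamase reporter inhibition, read as CCF4 fluorescence ratio (ex 405, em 460/530 nm) after 2 h at RT. HEK293T UAS-bla cells, 2500/well, were stimulated with 9-cis-RA at 500 or 100 nM final alongside test compound for 18 h at 37 C.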

For test [14], the target named is Retinoic acid receptor RXR-alpha (Homo sapiens) (UniProt P19793). Described as above. The settings on record: HEK293T RXRa-UAS-bla, beta-lactamase ratio, antagonist mode. The essentials:
as §2

The target of test [15] is Peroxisome proliferator-activated receptor alpha (Homo sapiens) (UniProt Q07869). Description: qHTS assay for small molecule agonists of the peroxisome proliferator-activated receptor alpha (PPARalpha) signaling pathway (AID 651778). Also: % of control where 0% means no effect. The settings on record: PathHunter PPARalpha complementation, chemiluminescence, 6 h; stronger effect = higher value. An outline of the steps:
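Chemiluminescence from complemented enzyme reported PPARalpha activation in cells after 6 hr of compound treatment at 37 C. The detection reagent was incubated for 60 min at room temperature, and compounds were scored as agonists.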

A short description of test [16]: qHTS assay for small molecule agonists of the antioxidant response element (ARE) signaling pathway measured by Nrf2-dependant transcriptional activity - cell viability counter screen (AID 720653; active = well fitted curve in the direction sought with a large enough effect in the repeat runs; an effect the other way counts as inactive or inconclusive; also: % is scaled to controls: 0 for no effect and ±100 for the full control effect). The settings on record: ARE-bla HepG2 viability, CellTiter-Glo ATP luminescence, 16 h; stronger effect = lower value. An outline of the steps:
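Cytotoxicity counter screen: intracellular ATP quantified by CellTiter-Glo luminescence in the same ARE-bla HepG2 plates, after 16 h compound exposure and a 2 h beta-lactamase substrate step.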

Test [17] is described as follows: qHTS assay for cell viability of HEK293 cells (AID 743288). Also: % is scaled to controls: 0 for no effect and ±100 for the full control effect; nearly all actives have a fitted effect of over 50% in size. The settings on record: ATP luminescence (CellTiter-Glo), 18 h; max response: stronger effect = lower value. An outline of the steps: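 HEK293 parental, 2,000 cells/well; ≥5 h pre-incubation 37 C; pintool compound addition; 18 h, 37 C; CellTiter-Glo 30 min RT; luminescence read.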
A short description of test [18]: qHTS assay for cell viability of the p53RE-bla HCT-116 cell line (AID 743292). Also: % is scaled to controls: 0 for no effect and ±100 for the full control effect; nearly all actives have a fitted effect of over 55% in size. The essentials: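 HCT-116 p53RE-bla cells seeded 4,000/well; 5 h at 37 C; compound (DMSO) added; 16 h at 37 C; CellTiter-Glo added, 30 min RT; luminescence read.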
Test [19] deals with Nuclear receptor subfamily 1 group I member 2 (Rattus norvegicus) (UniProt Q9R1A7). The test is described as follows: qHTS assay for small molecule activators of the rat pregnane X receptor (rPXR) signaling pathway (AID 651751; call rule not given here; also: 0% is about no effect). The settings on record: rPXR reporter cells, luciferase (One-Glo), 24 h.
The nature of test [20]: qHTS profiling for inhibitors of Plasmodium falciparum proliferation (AID 504749).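 Also: 0% = DMSO vehicle and full inhibition = artemisinin control; nearly all actives have a fitted effect of over 60% in size.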 The settings on record: P. falciparum in erythrocytes, SYBR Green DNA, 72 h, at 28.7 µM (top of the series). An outline of the steps: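 Infected RBCs, 0.3% parasitemia/2.5% Hct final; cpd 72 h, 37 C, 5% CO2; lysis buffer with saponin/triton/SYBR Green I, o/n RT dark; FI 485/535; norm. to artemisinin (0.29 uM) and DMSO.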

[21] abbreviates: measured here: cell count channel max response.
Where [22] appears, read: measured here: lipid channel max response.

“And” between values parts separate entries of the source, which are not always exact repeats. Identical values can stand only once. Records with an inconclusive call do not appear. The source made the active and inactive calls. Unless noted, calls follow the shape of the dose curve; as a rule, active = well fitted curve in the direction sought with a large enough effect; inconclusive = small, poorly fitted or top-dose-only effect, or another doubt; inactive = no such curve, though single readings can be large; an effect the other way counts as inactive or inconclusive.

Chain of Vitamin D3 receptor (Homo sapiens) (P11473 whole entry, looked up): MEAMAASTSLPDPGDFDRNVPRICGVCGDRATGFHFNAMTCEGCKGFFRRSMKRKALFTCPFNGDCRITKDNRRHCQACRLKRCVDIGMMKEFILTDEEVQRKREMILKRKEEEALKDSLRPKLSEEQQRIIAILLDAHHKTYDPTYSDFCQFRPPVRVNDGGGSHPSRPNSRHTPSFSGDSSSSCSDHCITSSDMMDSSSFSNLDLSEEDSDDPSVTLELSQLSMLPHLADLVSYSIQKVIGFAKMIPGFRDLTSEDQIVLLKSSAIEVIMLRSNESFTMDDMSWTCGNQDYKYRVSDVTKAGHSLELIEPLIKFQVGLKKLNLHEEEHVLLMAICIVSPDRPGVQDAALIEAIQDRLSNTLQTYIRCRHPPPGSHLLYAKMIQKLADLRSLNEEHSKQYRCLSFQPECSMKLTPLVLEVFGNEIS
Chain of Cytochrome P450 3A4 (Homo sapiens) (P08684 whole entry, looked up): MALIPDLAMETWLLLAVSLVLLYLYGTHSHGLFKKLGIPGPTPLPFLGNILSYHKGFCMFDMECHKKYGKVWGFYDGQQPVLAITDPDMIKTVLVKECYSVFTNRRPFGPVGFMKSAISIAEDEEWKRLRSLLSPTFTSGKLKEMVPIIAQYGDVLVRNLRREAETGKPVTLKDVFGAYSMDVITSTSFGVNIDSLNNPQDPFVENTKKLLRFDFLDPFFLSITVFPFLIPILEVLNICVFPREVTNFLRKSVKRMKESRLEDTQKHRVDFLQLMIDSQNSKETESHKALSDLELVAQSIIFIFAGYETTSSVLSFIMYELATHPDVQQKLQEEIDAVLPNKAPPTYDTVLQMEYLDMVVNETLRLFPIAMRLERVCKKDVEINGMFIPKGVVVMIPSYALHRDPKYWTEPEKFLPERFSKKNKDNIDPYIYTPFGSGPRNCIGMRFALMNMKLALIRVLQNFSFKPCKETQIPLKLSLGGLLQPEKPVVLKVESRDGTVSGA
Chain of Ubiquitin carboxyl-terminal hydrolase 1 (Homo sapiens) (O94782 whole entry, looked up): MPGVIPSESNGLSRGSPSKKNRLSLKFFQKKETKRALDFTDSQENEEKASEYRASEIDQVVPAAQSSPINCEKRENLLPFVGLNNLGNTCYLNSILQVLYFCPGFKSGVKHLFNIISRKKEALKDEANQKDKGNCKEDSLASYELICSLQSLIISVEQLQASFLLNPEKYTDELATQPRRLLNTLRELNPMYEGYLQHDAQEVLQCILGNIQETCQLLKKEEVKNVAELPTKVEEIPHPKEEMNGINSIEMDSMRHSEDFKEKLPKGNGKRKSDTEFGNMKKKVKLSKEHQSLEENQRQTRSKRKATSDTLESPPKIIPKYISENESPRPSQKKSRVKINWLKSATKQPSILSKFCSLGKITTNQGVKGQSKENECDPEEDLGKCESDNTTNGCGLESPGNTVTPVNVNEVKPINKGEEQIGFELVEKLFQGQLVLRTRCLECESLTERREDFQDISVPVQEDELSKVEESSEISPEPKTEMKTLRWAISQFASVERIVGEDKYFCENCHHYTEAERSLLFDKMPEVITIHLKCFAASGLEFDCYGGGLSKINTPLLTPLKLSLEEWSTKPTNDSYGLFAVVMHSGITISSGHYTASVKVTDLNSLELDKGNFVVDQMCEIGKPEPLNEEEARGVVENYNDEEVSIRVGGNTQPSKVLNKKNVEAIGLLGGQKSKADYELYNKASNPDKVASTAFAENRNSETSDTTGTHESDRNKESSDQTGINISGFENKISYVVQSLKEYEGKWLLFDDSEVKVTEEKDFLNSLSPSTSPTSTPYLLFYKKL
Chain of Retinoic acid receptor RXR-alpha (Homo sapiens) (P19793 whole entry, looked up): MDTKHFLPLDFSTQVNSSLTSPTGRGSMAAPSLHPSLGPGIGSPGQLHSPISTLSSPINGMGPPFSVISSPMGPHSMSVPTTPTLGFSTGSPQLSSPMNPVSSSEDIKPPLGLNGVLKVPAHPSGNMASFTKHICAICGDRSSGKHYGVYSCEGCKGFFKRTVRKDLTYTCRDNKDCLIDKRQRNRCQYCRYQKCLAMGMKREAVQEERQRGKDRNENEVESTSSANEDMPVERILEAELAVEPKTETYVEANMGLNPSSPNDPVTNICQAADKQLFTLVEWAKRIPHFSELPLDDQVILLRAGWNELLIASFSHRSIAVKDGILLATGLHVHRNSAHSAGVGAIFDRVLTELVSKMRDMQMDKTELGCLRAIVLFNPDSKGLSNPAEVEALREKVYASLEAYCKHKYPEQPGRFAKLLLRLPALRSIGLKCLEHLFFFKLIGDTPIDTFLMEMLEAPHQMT
Chain of Nuclear receptor subfamily 1 group I member 2 (Rattus norvegicus) (Q9R1A7 whole entry, looked up): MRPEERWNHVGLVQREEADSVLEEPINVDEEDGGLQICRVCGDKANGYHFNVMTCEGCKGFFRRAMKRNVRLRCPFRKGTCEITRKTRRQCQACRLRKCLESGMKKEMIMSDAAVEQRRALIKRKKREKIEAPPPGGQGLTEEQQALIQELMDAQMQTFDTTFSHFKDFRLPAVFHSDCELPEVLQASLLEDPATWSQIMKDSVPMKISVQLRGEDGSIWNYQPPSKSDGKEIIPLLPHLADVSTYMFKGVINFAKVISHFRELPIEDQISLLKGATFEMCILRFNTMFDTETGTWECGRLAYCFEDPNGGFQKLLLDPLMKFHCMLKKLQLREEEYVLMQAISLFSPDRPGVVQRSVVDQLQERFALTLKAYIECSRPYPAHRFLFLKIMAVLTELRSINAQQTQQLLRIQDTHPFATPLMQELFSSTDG
Chain of Peroxisome proliferator-activated receptor alpha (Homo sapiens) (Q07869 whole entry, looked up): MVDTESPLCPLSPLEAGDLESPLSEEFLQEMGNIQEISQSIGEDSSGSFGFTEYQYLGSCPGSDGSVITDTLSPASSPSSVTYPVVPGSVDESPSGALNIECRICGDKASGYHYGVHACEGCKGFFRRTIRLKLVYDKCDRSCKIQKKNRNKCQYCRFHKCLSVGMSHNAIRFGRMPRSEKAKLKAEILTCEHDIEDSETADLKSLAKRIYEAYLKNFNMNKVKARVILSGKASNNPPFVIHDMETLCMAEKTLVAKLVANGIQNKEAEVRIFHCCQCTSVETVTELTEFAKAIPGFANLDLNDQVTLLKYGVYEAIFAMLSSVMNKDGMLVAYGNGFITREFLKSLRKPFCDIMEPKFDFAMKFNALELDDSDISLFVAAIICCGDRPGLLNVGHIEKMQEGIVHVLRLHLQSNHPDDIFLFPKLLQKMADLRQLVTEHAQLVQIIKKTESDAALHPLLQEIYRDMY
Chain of Peroxisome proliferator-activated receptor delta (Homo sapiens) (Q03181 whole entry, looked up): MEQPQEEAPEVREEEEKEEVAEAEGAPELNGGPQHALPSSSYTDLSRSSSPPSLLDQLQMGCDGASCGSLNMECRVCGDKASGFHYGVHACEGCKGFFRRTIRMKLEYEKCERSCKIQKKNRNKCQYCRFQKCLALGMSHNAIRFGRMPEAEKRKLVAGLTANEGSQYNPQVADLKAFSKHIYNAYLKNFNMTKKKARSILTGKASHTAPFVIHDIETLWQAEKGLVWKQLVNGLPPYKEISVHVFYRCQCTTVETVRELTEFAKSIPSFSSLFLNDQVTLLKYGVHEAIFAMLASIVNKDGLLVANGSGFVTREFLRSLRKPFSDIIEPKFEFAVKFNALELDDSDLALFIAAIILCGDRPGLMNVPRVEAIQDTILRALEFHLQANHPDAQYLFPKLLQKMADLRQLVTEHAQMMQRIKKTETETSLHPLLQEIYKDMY
Chain of DNA dC->dU-editing enzyme APOBEC-3G (Homo sapiens) (Q9HC16 whole entry, looked up): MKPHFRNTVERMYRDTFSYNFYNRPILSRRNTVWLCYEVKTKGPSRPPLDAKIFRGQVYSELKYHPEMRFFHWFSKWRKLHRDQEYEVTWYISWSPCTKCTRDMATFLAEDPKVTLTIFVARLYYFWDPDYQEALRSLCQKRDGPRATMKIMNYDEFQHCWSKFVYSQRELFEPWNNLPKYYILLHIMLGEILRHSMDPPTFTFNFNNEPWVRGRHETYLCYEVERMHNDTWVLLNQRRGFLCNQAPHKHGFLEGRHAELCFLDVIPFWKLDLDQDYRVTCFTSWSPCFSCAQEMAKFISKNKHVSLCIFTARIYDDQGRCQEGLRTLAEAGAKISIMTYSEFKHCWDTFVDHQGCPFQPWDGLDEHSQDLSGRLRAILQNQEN

As to `C=C[C@H]1CN2CC[C@H]1C[C@H]2c1[nH]c2ccccc2c1CCO`, the Potency entry in [1] and in test [3] was “inactive” in each case. In addition, the activity change, negative = inhibition in [2] was 2.01% (inactive). Further, the max response is -5.69% in [2] (setting [21]) and -2.67% in test [2] (setting [22]). The outcome in test [4] was inactive.

For `CCN1C[C@@]2(COC(=O)c3ccccc3N3C(=O)CC(C)C3=O)CC[C@H](OC)[C@]34C5C[C@@H]6[C@@H](OC)C[C@@](O)(C5[C@H]6OC)[C@@](O)(C13)[C@@H](OC)C24` (some centres undefined), the Potency result in [1] and in test [3] was “inactive” each time. The activity change, negative = inhibition in test [2] was 4.09% (inactive). Also, the max response stood at 6.93% in [2] (setting [21]) and 19.9% in [2] (setting [22]). Further, the compound was classed as inactive in test [4].

Turning to `COc1nc(NC(C)C)nc(NC(C)C)n1`, the Potency entry in test [5], in [6], in [7], in test [3], in test [9] and in [12] was “inactive” each time. The Potency entry in [18] was “inactive”. Besides, the activity change, negative = inhibition in test [2] is 2.18% (inactive). Also, the max response in test [2] (setting [21]) was -5.5%; in test [2] (setting [22]), -2.96%; in test [8], 7.33%; in [11] it was 21.4%; in [13], -4.65%; in test [14], -8.1% (inactive). For the same compound, the max response was -3.74% (inactive) in [15], 5.54% (inactive) in test [16], -7.69% (inactive) in test [17] and -2.09% (inactive) in [19]. In addition, the outcome in test [10] was inactive.

As to `CNC(C)[C@@H](O)c1ccccc1` (some centres undefined), the Potency entry in test [5] and in test [7] was “inactive” each time. In test [2], the activity change, negative = inhibition is -6.91% (inactive). Moreover, the values for the max response in [2] (setting [21]) and in [2] (setting [22]) were 19.3% and 12.8%, respectively. The activity, negative = inhibition in test [20] (parasite line A) was -2.9% (inactive); in test [20] (parasite line B) it was -5.29% (inactive).

As to `CCc1cccc(C)c1N(C(=O)CCl)C(C)COC` (centres undefined), the Potency entry in test [5], in test [6], in [7], in test [3] and in test [18] was “inactive” in each case. Further, the activity change, negative = inhibition in test [2] is 1.46% (inactive). Besides, the max response in test [2] (setting [21]) is 1.84%; in test [2] (setting [22]), 4.99%; in test [13], 0.387%; in [14] it was -18.8% (inactive); in [15], -0.424% (inactive); in [16] it was -0.37% (inactive). Besides, the max response in test [17] was -14.8% (inactive); in test [19], 14% (inactive). For the same compound, the compound was called inactive in [10].

As for `CNC(=O)CSP(=S)(OC)OC`, the Potency result in test [5], in test [6], in test [7], in test [3], in [9] and in [12] was “inactive” each time. Besides, in test [18], the Potency entry was “inactive”. Besides, the activity change, negative = inhibition in [2] is 4.16% (inactive). The max response was 5.57% in test [2] (setting [21]); 8.94% in [2] (setting [22]); 27.9% in test [8]; 1.61% in test [11]; 1.7% in test [13]; -6.5% (inactive) in test [14]. For the same compound, the max response in test [15] was -2.63% (inactive) and -0.399% (inactive); in test [16] it was -1.41% (inactive) and -0.459% (inactive); in test [17], -6.64% (inactive) and -7.96% (inactive); in [19], -3.03% (inactive) and -0.565% (inactive). In addition, the outcome in test [10] was inactive.

For `O=C1NC(=O)C(=O)C(=O)N1`, the Potency entry in test [5], in [6] and in [7] was “inactive” in each case. Besides, the activity change, negative = inhibition in test [2] was 2.7% (inactive). The max response in test [2] (setting [21]) was 15%; in test [2] (setting [22]), 19.9%. In test [3], the Potency is 89.1 µM (active).

These data come from PubChem BioAssay (NCATS).
